According to PubChem BioAssay (NCATS):
Records with an inconclusive call do not appear. Calls of active or inactive are those of the source. Calls come from the whole dose curve; as a rule, active = well fitted inhibition curve with a large enough effect; inconclusive = small, poorly fitted or top-dose-only effect; inactive = flat fitted curve, though single readings scatter. Peptide text beside a SMILES is read from it.

Tested on: DFO2036
Experiment: qHTS profiling for inhibitors of Plasmodium falciparum proliferation (AID 504749); note: nearly all actives have a fitted effect of over 60% in size;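 for activity, negative = inhibition: 0% = DMSO vehicle and full inhibition = artemisinin control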
Settings: P. falciparum in erythrocytes, SYBR Green DNA, 72 h; series mostly up to 12.8 µM; activity, negative = inhibition: at the top concentration
Method in brief: (§1)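 Fluorescence of SYBR Green-bound parasite DNA, read at 485/535 nm, served as the growth measure. Infected erythrocytes were cultured with compound 72 h; artemisinin (0.29 uM) and DMSO wells defined the normalization range.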
Potency is the fitted concentration of half-maximal effect.

| Structure (SMILES) | activity, negative = inhibition | Potency |
| --- | --- | --- |
| CCC(C)C(=O)OC1CCC=C2C=CC(C)C(CCC3CC(O)CC(=O)O3)[C@@H]21 (stereo partly specified) | 14% [at 28.7 µM] (inactive) |  |
| C[C@]1(c2ccccc2)OC(C(=O)O)=CC1=O | 0.834% [at 28.7 µM] (inactive) |  |
| OCC1OC([S-])[C@H](O)C(O)C1O.[Au+] (stereo partly specified) | -0.5% [at 28.7 µM] (inactive) |  |
| COC(=O)N/N=C/C1=C[N+](=O)c2ccccc2[N+]1=O | 8.85% [at 28.7 µM] (inactive) |  |
| CN1CC(=O)N=C1N | 4.35% [at 28.7 µM] (inactive) |  |
| CNC1CC(N)[C@H](O)[C@@H](O[C@@H]2OC(CO)C3OC4(OC(C(N)CO)C(O)C(O)C4O)O[C@@H]3[C@H]2O)C1O (stereo partly specified) | 2.51% [at 28.7 µM] (inactive) |  |
| COC1C=CO[C@@]2(C)Oc3c(C)c(O)c4c(O)c(c(C=NN5CCN(C)CC5)c(O)c4c3C2=O)NC(=O)/C(C)=C\C=CC(C)C(O)[C@@H](C)C(O)C(C)[C@H](OC(C)=O)C1C (stereo partly specified) |  | 3550 nM (active) |
| CC(=O)N[C@@H]1C(O)OC(CO)C(O)C1O (stereo partly specified) | 7.97% [at 28.7 µM] (inactive) |  |
| CCC(CCC(C)C1CCC2C3CC=C4CC(O)CC[C@@]4(C)C3CC[C@@]12C)C(C)C (stereo partly specified) | 4.86% [at 28.7 µM] (inactive) |  |
| O=C1OC(CO)C(O)C(O)C1O (stereo unspecified) | 0.69% [at 28.7 µM] (inactive) |  |
| COc1ccc(CC(N)C(=O)NC2C(CO)OC(n3cnc4c(N(C)C)ncnc43)C2O)cc1 (stereo unspecified) |  | 891 nM (active) |
| CCCC(=O)O[C@]1(C(=O)CO)CCC2[C@@H]3CCC4=CC(=O)CC[C@]4(C)C3C(O)C[C@]21C (stereo partly specified) | 19.9% [at 28.7 µM] (inactive) |  |
| COC(=O)C(Cc1ccccc1)NC(=O)C(N)CC(=O)O (stereo not drawn) (H-Asp-Phe-OMe; configuration not given here) | 8.3% [at 28.7 µM] (inactive) |  |
| CC[C@@]12CCCN3CCc4c(n(c5ccccc45)[C@](O)(C(=O)OC)C1)C32 (stereo partly specified) | 6.46% [at 28.7 µM] (inactive) |  |
| CC1(C)SC2C(N3C(=O)C(c4ccccc4)NC3(C)C)C(=O)N2C1C(=O)O (stereo unspecified) | 10.9% [at 28.7 µM] (inactive) |  |
| CC1CCC(C(C)C)C(=O)C1 (stereo unspecified) | 4.2% [at 28.7 µM] (inactive) |  |

| Structure (SMILES) | activity, negative = inhibition | Potency |
| --- | --- | --- |
| CC(=O)N[C@H](CC(C)C)C(=O)O | 3.05% [at 28.7 µM] (inactive) |  |
| CC(C)C1CCC(C(=O)NC(Cc2ccccc2)C(=O)O)CC1 (stereo unspecified) | 4.41% [at 28.7 µM] (inactive) |  |
| COc1ccc2cc(C(C)CO)ccc2c1 (stereo unspecified) | 13.2% [at 28.7 µM] (inactive) |  |
| COc1ccc2cc1Oc1ccc(cc1)CC1c3c(cc4c(c3Oc3cc5c(cc3OC)CCN(C)C5C2)OCO4)CCN1C (stereo unspecified) |  | 7940 nM (active) |
| CNC1C(OC2C(O[C@@H]3C(O)C(O)[C@@H](N=C(N)N)C(O)C3N=C(N)N)OC(C)[C@@]2(O)CO)OC(CO)C(O)C1O (stereo partly specified) | -3.15% [at 28.7 µM] (inactive) |  |
| CC1C2CCC3C4CC=C5CC(N(C)C)CC[C@@]5(C)C4CC[C@@]32CN1C (stereo partly specified) | 12.2% [at 28.7 µM] (inactive) |  |
| C[C@]12C=CC(=O)C=C1CCC1C2C(O)C[C@]2(C)C1CC[C@]2(O)C(=O)CO (stereo partly specified) | 15.8% [at 28.7 µM] (inactive) |  |
| COc1ccc2c(c1)N(C[C@@H](C)CN(C)C)c1ccccc1S2 | -0.393% (inactive) |  |
| CCOC(=O)C1=CC(OC(CC)CC)C(NC(C)=O)C(N)C1 (stereo unspecified) | 1.54% [at 28.7 µM] (inactive) |  |
| CN(C)CCc1c[nH]c2ccc(CC3COC(=O)N3)cc12 (stereo unspecified) | 12.1% [at 28.7 µM] (inactive) |  |
| NCC1CCC(N)C(O[C@@H]2C(O)[C@H](O[C@H]3OC(CO)C(O)C(N)C3O)[C@@H](N)C[C@H]2N)O1 (stereo partly specified) | 16.5% [at 28.7 µM] (inactive) |  |
| OCC1O[C@H](OC2C(CO)O[C@@](O)(CO)C2O)C(O)C(O)C1O (stereo partly specified) | 3.34% [at 28.7 µM] (inactive) |  |
| CC1(C)OC2CO[C@]3(COS(N)(=O)=O)OC(C)(C)OC3C2O1 (stereo partly specified) | 7.42% [at 28.7 µM] (inactive) |  |
| CC(=O)OC1CCC2C3CCc4cc(O)ccc4C3CCC12C (stereo unspecified) | 10.9% [at 28.7 µM] (inactive) |  |
| CN(C)CCCOC1C(C(O)CO)OC2OC(C)(C)O[C@@H]21 (stereo partly specified) | 12.3% [at 28.7 µM] (inactive) |  |
| COc1cc(C2c3cc4c(cc3C(O[C@@H]3OC5COC(c6cccs6)OC5C(O)C3O)C3COC(=O)C23)OCO4)cc(OC)c1O (stereo partly specified) |  | 1120 nM (active) |

Tested on: DIV14
Experiment: as above
Settings: P. falciparum in erythrocytes, SYBR Green DNA, 72 h; series mostly up to 12.8 µM; activity, negative = inhibition: at the top concentration
Method in brief: as §1

| Structure (SMILES) | activity, negative = inhibition | Potency |
| --- | --- | --- |
| CCC(C)C(=O)OC1CCC=C2C=CC(C)C(CCC3CC(O)CC(=O)O3)[C@@H]21 (stereo partly specified) | -23.2% [at 28.7 µM] (inactive) |  |
| C[C@]1(c2ccccc2)OC(C(=O)O)=CC1=O | 6.77% [at 28.7 µM] (inactive) |  |
| OCC1OC([S-])[C@H](O)C(O)C1O.[Au+] (stereo partly specified) | -1.57% [at 28.7 µM] (inactive) |  |
| COC(=O)N/N=C/C1=C[N+](=O)c2ccccc2[N+]1=O | -19.2% [at 28.7 µM] (inactive) |  |
| CN1CC(=O)N=C1N | -0.0094% [at 28.7 µM] (inactive) |  |
| CNC1CC(N)[C@H](O)[C@@H](O[C@@H]2OC(CO)C3OC4(OC(C(N)CO)C(O)C(O)C4O)O[C@@H]3[C@H]2O)C1O (stereo partly specified) | 0.857% [at 28.7 µM] (inactive) |  |
| COC1C=CO[C@@]2(C)Oc3c(C)c(O)c4c(O)c(c(C=NN5CCN(C)CC5)c(O)c4c3C2=O)NC(=O)/C(C)=C\C=CC(C)C(O)[C@@H](C)C(O)C(C)[C@H](OC(C)=O)C1C (stereo partly specified) |  | 301 nM (active) |
| CCC(CCC(C)C1CCC2C3CC=C4CC(O)CC[C@@]4(C)C3CC[C@@]12C)C(C)C (stereo partly specified) | -11.4% [at 28.7 µM] (inactive) |  |
| O=C1OC(CO)C(O)C(O)C1O (stereo unspecified) | -7.09% [at 28.7 µM] (inactive) |  |
| COc1ccc(CC(N)C(=O)NC2C(CO)OC(n3cnc4c(N(C)C)ncnc43)C2O)cc1 (stereo unspecified) |  | 953 nM (active) |
| CCCC(=O)O[C@]1(C(=O)CO)CCC2[C@@H]3CCC4=CC(=O)CC[C@]4(C)C3C(O)C[C@]21C (stereo partly specified) | -13.7% [at 28.7 µM] (inactive) |  |
| COC(=O)C(Cc1ccccc1)NC(=O)C(N)CC(=O)O (stereo not drawn) (H-Asp-Phe-OMe; configuration not given here) | 1.34% [at 28.7 µM] (inactive) |  |
| CC[C@@]12CCCN3CCc4c(n(c5ccccc45)[C@](O)(C(=O)OC)C1)C32 (stereo partly specified) | -23.2% [at 28.7 µM] (inactive) |  |
| CC1(C)SC2C(N3C(=O)C(c4ccccc4)NC3(C)C)C(=O)N2C1C(=O)O (stereo unspecified) | -0.424% [at 28.7 µM] (inactive) |  |
| CC1CCC(C(C)C)C(=O)C1 (stereo unspecified) | -6.57% [at 28.7 µM] (inactive) |  |
| CC(=O)N[C@H](CC(C)C)C(=O)O | -21.6% [at 28.7 µM] (inactive) |  |
| CC(C)C1CCC(C(=O)NC(Cc2ccccc2)C(=O)O)CC1 (stereo unspecified) | 1.86% [at 28.7 µM] (inactive) |  |
| COc1ccc2cc(C(C)CO)ccc2c1 (stereo unspecified) | -8.92% [at 28.7 µM] (inactive) |  |
| COc1ccc2cc1Oc1ccc(cc1)CC1c3c(cc4c(c3Oc3cc5c(cc3OC)CCN(C)C5C2)OCO4)CCN1C (stereo unspecified) |  | 5360 nM (active) |
| CNC1C(OC2C(O[C@@H]3C(O)C(O)[C@@H](N=C(N)N)C(O)C3N=C(N)N)OC(C)[C@@]2(O)CO)OC(CO)C(O)C1O (stereo partly specified) | -8.26% [at 28.7 µM] (inactive) |  |
| CC1C2CCC3C4CC=C5CC(N(C)C)CC[C@@]5(C)C4CC[C@@]32CN1C (stereo partly specified) | 0.0074% [at 28.7 µM] (inactive) |  |
| C[C@]12C=CC(=O)C=C1CCC1C2C(O)C[C@]2(C)C1CC[C@]2(O)C(=O)CO (stereo partly specified) | 2.93% [at 28.7 µM] (inactive) |  |
| CN(C)CCc1c[nH]c2ccc(CC3COC(=O)N3)cc12 (stereo unspecified) | 0.432% [at 28.7 µM] (inactive) |  |
| NCC1CCC(N)C(O[C@@H]2C(O)[C@H](O[C@H]3OC(CO)C(O)C(N)C3O)[C@@H](N)C[C@H]2N)O1 (stereo partly specified) | -11.6% [at 28.7 µM] (inactive) |  |
| OCC1O[C@H](OC2C(CO)O[C@@](O)(CO)C2O)C(O)C(O)C1O (stereo partly specified) | 5.9% [at 28.7 µM] (inactive) |  |
| CC1(C)OC2CO[C@]3(COS(N)(=O)=O)OC(C)(C)OC3C2O1 (stereo partly specified) | 1.4% [at 28.7 µM] (inactive) |  |
| CC(=O)OC1CCC2C3CCc4cc(O)ccc4C3CCC12C (stereo unspecified) | -28.9% [at 28.7 µM] (inactive) |  |
| CN(C)CCCOC1C(C(O)CO)OC2OC(C)(C)O[C@@H]21 (stereo partly specified) | 10.5% [at 28.7 µM] (inactive) |  |
| COc1cc(C2c3cc4c(cc3C(O[C@@H]3OC5COC(c6cccs6)OC5C(O)C3O)C3COC(=O)C23)OCO4)cc(OC)c1O (stereo partly specified) |  | 1900 nM (active) |
